Laboratory results published in PubChem BioAssay (NCATS).
Records with an inconclusive call do not appear. The source made the active and inactive calls. Unless noted, the call rests on the fitted dose curve; in most records, active means well fitted curve in the direction sought with a large enough effect; inconclusive means small, poorly fitted or top-dose-only effect, or another doubt; inactive means no such curve, though single readings can be large; an effect the other way counts as inactive or inconclusive.

How the values were obtained:
[1] = target: Rap guanine nucleotide exchange factor 3 (Homo sapiens) (UniProt O95398); assay: Counterscreen qHTS for antagonist of cAMP-regulated guanine nucleotide exchange factor 3 (EPAC1) (AID 1645888);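 further: fluorescence loss as bound BODIPY-GDP is released from Rap1B; % of control where 0% means no effect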
Method in brief: (§1)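 Rap1B–BODIPY-GDP (250 nM) with 50 uM GDP; compounds pin-transferred to 9.74 nM–152 uM final (activator) or from 7.32 nM upwards (inhibitor). Fluorescence Ex/Em 480/540 nm read at 5 and 30 min, then after adding cAMP or buffer, at room temperature.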

[2] = target: Rap guanine nucleotide exchange factor 3 (Homo sapiens) (UniProt O95398); assay: Counterscreen qHTS for agonist of cAMP-regulated guanine nucleotide exchange factor 3 (EPAC1) (AID 1645889); further: nearly all actives have a fitted effect of over 40% in size; further: potency means the concentration at half of the fitted maximal effect; on activation: % of control where 0% means no effect
Method in brief: as §1

[3] = target: Cytochrome P450 1A2 (Homo sapiens) (UniProt P05177); assay: p450-cyp1a2 (AID 410; calls by dose curve;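 further: -100% = full effect of reference inhibitor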)
Method in brief: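 20nM CYP1A2 with 100uM Luciferin-ME (at Km) in 100mM KPO4; compound preincubated 10 min, NADPH regeneration added, 60 min at room temperature. Luciferin quantified by luminescence after detection reagent; normalized to 57 uM furafylline.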

[4] = NFAT Signaling Pathway (AID 444; active means well fitted curve in either direction with a large enough effect, not every such curve was filed as active;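 further: carbachol stimulus at about its EC50 of 1 µM final; on the % scale 0 is the no-effect control and ±100 the full control effect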); details: Jurkat NFAT-bla M1, carbachol, beta-lactamase ratio, 5 h; at 7.69 µM (top of the series) unless noted
Method in brief: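 Jurkat cells with NFAT-driven β-lactamase reporter and co-expressed M1 receptor, stimulated with carbachol (final 1 uM, ~EC50), compound titration, 5 h at 37 °C. CCF4 loaded 1 h at RT; 460/530 nm ratio gave %activity and AC50.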

[5] = target: Glucocorticoid receptor (Homo sapiens) (UniProt P04150); assay: GR-EFC Redistribution (AID 451; calls by dose curve; further: potency means the concentration at half of the fitted maximal effect); details: CHO-K1 GR-EFC translocation, beta-gal luminescence, 2 h
Method in brief: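 CHO-K1 cells expressing nuclear EA and GR-ED fragments of b-gal; compounds titrated up to 46 uM final, 2 h at 37 C. GR nuclear translocation read as complemented b-gal luminescence after 1 h RT detection.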

[6] = target: Mitogen-activated protein kinase 10 (Mus musculus) (UniProt Q61831); assay: JNK3 AlphaScreen Assay (AID 530; active means well fitted curve in either direction with a large enough effect, not every such curve was filed as active;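 further: kinase came from lysate of stimulated human HepG2 cells; signal reports phosphorylation of biotinylated GST-cJun 1-79 at Ser73 with 10 µM ATP; on the % scale 0 is the no-effect control and ±100 the full control effect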)
Method in brief: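 Pre-activated (IL-1β/TNFα) JNK3 in HepG2 lysates phosphorylates biotin-GST-cJun(1-79), 10 uM ATP; anti-phospho-cJun(Ser73) AlphaScreen read at room temperature, pH 7.6 Tris buffer. Compounds pre-incubated 15 min as titrations.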

[7] = target: 3',5'-cyclic-AMP phosphodiesterase 4B (Homo sapiens) (UniProt Q07343); assay: qHTS Assay for Inhibitors of PDE-IV (AID 607; active means well fitted activation curve with a large enough effect in the main read-out, with a control signal flat, not every such curve was filed as active; further: % of control where 0% means no effect)
Method in brief: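 ACTOne HEK293 cells carry a modified cAMP-gated CNG channel and express endogenous PDE4; plated 1000 cells/well, compounds up to 22.9 uM final. Membrane-potential dye fluorescence (ex 535/em 590) was read; parental cells received 10 uM forskolin + 100 uM RO 20-1724.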

[8] = target: Guanine nucleotide-binding protein G(i) subunit alpha-1 (Homo sapiens) (UniProt P63096); assay: qHTS Assay for Inhibitors of RGS12 GoLoco Motif Activity (Green Fluorophore) (AID 879);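 further: 0% = labeled peptide with Gαi1 and full inhibition = labeled peptide alone without protein; negative values mean loss of peptide binding seen as reduced polarization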
Method in brief: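 Fluorescence polarization assay: 50 nM Gαi1 with 10 nM FITC-labeled RGS12 GoLoco peptide in 10 mM Tris pH 7.5, 150 mM NaCl, 0.1 mM GDP, 0.05% NP40, 10 min at room temperature with compound.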

[9] = target: Cytochrome P450 3A4 (Homo sapiens) (UniProt P08684); assay: qHTS Assay for Activators of Cytochrome P450 3A4 (AID 885); further: nearly all actives have a fitted effect of over 65% in size
Method in brief: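 20nM CYP3A4 + 25uM Luciferin-PPXE (=KM), 200mM KPO4; cpd 10 min RT; NADPH regen, 60 min RT; stop w/ detection buffer, 20 min; luminescence. Normalized to 57 uM ketoconazole.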

[10] = target: Cytochrome P450 2D6 (Homo sapiens) (UniProt P10635); assay: qHTS Assay for Inhibitors and Substrates of Cytochrome P450 2D6 (AID 891); further: potency means the concentration at half of the fitted maximal effect; nearly all actives have a fitted effect of over 60% in size
Method in brief: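 Human CYP2D6 (5 nM) with 30 uM Luciferin-ME EGE (at Km) in 100 mM KPO4, compound preincubated 10 min, then NADPH regeneration system for 60 min at room temperature. Luciferin read by luminescence; normalized to 1.43 uM quinidine.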

[11] = qHTS Assay for Identification of Small Molecule Antagonists for Thrombopoietin (TPO) Signaling Pathway (AID 918); details: TPO-dependent cell signaling reporter, antagonist mode; further: potency means the concentration at half of the fitted maximal effect; nearly all actives have a fitted effect of over 60% in size
Method in brief: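 Murine Ba/F3 cells expressing human TPO receptor and a Glycoprotein IIb promoter-luciferase reporter, IL-3-starved overnight, treated with compound plus TPO at EC50 (26 pM final). After 24 h at 37 C, luminescence read to detect inhibitors.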

[12] = target: Muscarinic acetylcholine receptor M1 (Rattus norvegicus) (UniProt P08482); assay: qHTS Assay for Antagonists of Acetylcholine Muscarinic M1 Receptor: Measurement of IP-One Response (AID 944); further: potency means the concentration at half of the fitted maximal effect; nearly all actives have a fitted effect of over 75% in size
Method in brief: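 CHO cells stably expressing rat M1, pretreated 10 min with compound, then stimulated 30 min with carbachol at EC80 (200 nM) in LiCl-containing buffer pH 7.4; IP1 accumulation read by HTRF competition (665/620 nm).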

[13] = target: Pyruvate kinase (Leishmania mexicana) (UniProt Q27686); assay: qHTS Validation Assay for Inhibitors of Leishmania Mexicana Pyruvate Kinase (AID 945);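 further: 0% = DMSO only neutral control wells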
Method in brief: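 An endpoint luciferase assay: 0.2 nM LmPYK E451W turns over 0.5 mM PEP with 0.1 mM ADP for 1 h at room temperature, pH 7.2, before PKLight addition. Values are normalized to DMSO-only wells.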

[14] = target: Pyruvate kinase PKM (Homo sapiens) (UniProt P14618); assay: qHTS Assay for Activators of Human Muscle Pyruvate Kinase (AID 954; active means well fitted curve in the direction sought with a large enough effect, not every such curve was filed as active;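 further: 0% = uninhibited enzyme and -100% = no enzyme or full thiadiazolimine inhibition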)
Method in brief: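 Luminescence from a luciferase ATP-detection/stop reagent reported PKM2 activity. Reactions contained 0.1 nM purified human enzyme, 0.5 mM PEP, 0.1 mM ADP and 7 mM MgCl2 at pH 7.2, run 1 h at RT.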

[15] = target: Alpha-galactosidase A (Homo sapiens) (UniProt P06280); assay: Counterscreen for Glucocerebrosidase Inhibitors: qHTS Assay for Human alpha-Galactosidase at pH 4.5 (AID 992); further: 0% is about no effect
Method in brief: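 Enzyme at 2 nM final was combined with compound (0.7 nM to 77 uM) and 80 uM 4-methylumbelliferyl alpha-D-galactopyranoside in 50 mM citric acid, 0.005% Tween-20, pH 4.5. After 20 min at room temperature, fluorescence was read (Ex 365/Em 440 nm); AC50 came from Hill fits.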

[16] = target: alpha-glucosidase (Oryza sativa, rice) (UniProt Q653V4); assay: Counterscreen for Glucocerebrosidase Inhibitors: qHTS Assay for Rice alpha-Glucosidase at pH 5.0 (AID 997);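 further: 0% = full activity with enzyme and -100% = basal without enzyme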
Method in brief: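 Rice alpha-glucosidase (4 nM final) with 400 uM 4-methylumbelliferyl-alpha-D-glucopyranoside in citrate buffer pH 5.0, 20 min at room temperature, stopped at pH 10; fluorescence 365/440 nm, compounds 0.7 nM–77 uM, AC50 from Hill fits.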

[17] = target: DNA repair nuclease/redox regulator APEX1 (Homo sapiens) (UniProt P27695); assay: qHTS Validation Assay for Inhibitors of the Human Apurinic/apyrimidinic Endonuclease 1 (APE1) (AID 1705; further: potency means the concentration at half of the fitted maximal effect)
Method in brief: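 Activity read as rising fluorescence (598 nm emission, 525 nm excitation) from incision of a TAMRA/BHQ-2 duplex carrying a THF abasic site (50 nM). Compound and enzyme sat 15 min at RT before substrate start; signal change between first and third 60-s reads.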

[18] = Counterscreen for APE1 Inhibitors: Fluorescent Dye Displacement Validation Assay (AID 1707);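 further: plate controls were ThO with dsDNA and no compound for no effect and ThO without dsDNA for full effect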
Method in brief: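 Thiazole Orange displacement from dsDNA: 250 nM ThO with 50 nM TAMRA-labelled abasic-site (tetrahydrofuran) duplex in 50 mM Tris-HCl pH7.5, 50mM NaCl, 2 mM MgCl2, 0.01% Tween-20. Loss of endpoint fluorescence (ex 480 nm, em 540 nm) flags DNA binders.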

[19] = target: Endonuclease 4 (Escherichia coli (strain K12)) (UniProt P0A6C1); assay: Counterscreen for APE1 Inhibitors: qHTS Validation Assay for Inhibitors of Endonuclease IV (AID 1708); further: potency means the concentration at half of the fitted maximal effect
Method in brief: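 E. coli EndoIV at 2 nM final, preincubated 15 min at room temperature with compound, then 50 nM TAMRA/BHQ-2 THF abasic-site duplex added. Buffer: 50 mM Tris-HCl pH 7.5, 50 mM NaCl, 2 mM MgCl2, 1 mM DTT, 0.01% Tween-20. Kinetic fluorescence increase, third minus first read.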

[20] = qHTS for differential inhibitors of proliferation of Plasmodium falciparum line 7G8 (AID 1815);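 further: potency means the concentration at half of the fitted maximal effect; parasite growth measured after three days of incubation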
[21] = qHTS for differential inhibitors of proliferation of Plasmodium falciparum line GB4 (AID 1816); details: Potency: Plasmodium falciparum GB4 proliferation inhibition;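 further: potency means the concentration at half of the fitted maximal effect; parasite growth measured after 72 h incubation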
[22] = qHTS for differential inhibitors of proliferation of Plasmodium falciparum line 3D7 (AID 1876); further: potency means the concentration at half of the fitted maximal effect
[23] = qHTS for differential inhibitors of proliferation of Plasmodium falciparum line D10 (AID 1877);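 further: potency means the concentration at half of the fitted maximal effect; parasites grown with compound for 72 h before DNA staining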
[24] = qHTS for differential inhibitors of proliferation of Plasmodium falciparum line Dd2 (AID 1882); details: Potency: Plasmodium falciparum Dd2 proliferation inhibition; further: potency means the concentration at half of the fitted maximal effect; nearly all actives have a fitted effect of over 65% in size
Method in brief: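 Dd2-infected erythrocytes (0.3% parasitemia, 2.5% hematocrit final) incubated with compound 72 h at 37 C, 5% CO2; lysed with saponin/Triton buffer containing SYBR Green I, incubated overnight in the dark, then read by fluorescence (485/535 nm). Normalized to 0.29 uM artemisinin and DMSO.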

[25] = qHTS for differential inhibitors of proliferation of Plasmodium falciparum line W2 (AID 1883); details: Potency: Plasmodium falciparum W2 proliferation inhibition;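 further: potency means the concentration at half of the fitted maximal effect; parasites grown with compound for 72 h before lysis and staining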
[26] = qHTS for differential inhibitors of proliferation of Plasmodium falciparum line HB3 (AID 1886); details: Potency: Plasmodium falciparum HB3 proliferation inhibition;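 further: potency means the concentration at half of the fitted maximal effect; parasites grown with compound for 72 h before SYBR Green readout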
[27] = Quantitative high throughput screen for delayed death inhibitors of the malarial parasite plastid, 48 hour incubation (AID 488752); further: potency means the concentration at half of the fitted maximal effect; nearly all actives have a fitted effect of over 65% in size
Method in brief: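 Erythrocytes infected with firefly luciferase-expressing P. falciparum (2% hematocrit, 0.1% parasitemia) cultured with compound for 48 h at 37 C, 5% CO2, in RPMI 1640/0.5% Albumax. Growth inhibition read as loss of luminescence.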

[28] = target: M-phase phosphoprotein 8 (Homo sapiens) (UniProt Q99549); assay: qHTS Validation Assay for Inhibitors for MPP8 Chromodomain Interactions with Methylated Histone Tails (AID 488949); further: potency means the concentration at half of the fitted maximal effect; nearly all actives have a fitted effect of over 55% in size
Method in brief: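 AlphaScreen proximity signal from streptavidin donor and Ni-chelate acceptor beads (10 ug/mL each) reported binding of MPP8 to trimethyl-K9 H3(1-18) peptide, both at 50 nM. The complex formed 30 min before a 30 min compound exposure at room temperature, in PBS pH 7.4.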

[29] = target: Transient receptor potential cation channel subfamily V member 1 (Homo sapiens) (UniProt Q8NER1); assay: HTS Assay for Compounds that Act as Enhancers of the Vanilloid Receptor 1 (AID 488979); further: 0% is about no effect
Method in brief: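 TRPV1 cells loaded with Fluo-8 calcium dye; compound added and Ca2+ signal (ex 480/em 520 nm) followed 3 min, then capsaicin at EC20 added and read 2 more min to detect enhancement.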

[30] = target: Thyrotropin receptor (Homo sapiens) (UniProt P16473); assay: qHTS Assay for Antagonists of the Thyroid Stimulating Hormone Receptor (AID 488980); further: 0% is about no effect
Method in brief: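 Inhibition of cAMP raised by EC80 TSH (4 nM final) was read by HTRF, with lysate cAMP competing against cAMP-d2 for cryptate antibody after 30 min at room temperature. The cells were transfected HEK293 held in phosphodiesterase inhibitor RO 20-1724 at 70 uM.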

[31] = target: Thyrotropin-releasing hormone receptor (Homo sapiens) (UniProt P34981); assay: qHTS for Small Molecule Agonists and Allosteric Enhancers of Human TRH Receptor: Validation Screen for Agonists (AID 493127;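 active means calcium activation more than 3 SD above the typical response in the agonist read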; further: 0% is about no effect); details: TRH receptor agonist cell assay; at 2 µM; stronger effect = higher value
Method in brief: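 TRHR cells loaded with fluo-8 calcium dye; FDSS kinetic fluorescence (Ex 480/Em 530) read at 1 s/cycle after 23 nL compound addition. Agonist-mode calcium response recorded before the 10 nM TRH (EC20) addition.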

[32] = target: Galactokinase (Homo sapiens) (UniProt P51570); assay: qHTS Validation Assay for Inhibitors of Human Galactokinase (GALK) (AID 493189); further: 0% is about no effect
Method in brief: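 Inhibition was measured as remaining ATP, detected by luciferase luminescence after a 1 h room-temperature reaction. Final conditions: 5 nM GALK, 100 uM galactose, 35 uM ATP, pH 8.0 HEPES buffer.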

[33] = target: Voltage-gated inwardly rectifying potassium channel KCNH2 (Homo sapiens) (UniProt Q12809); assay: qHTS Assay for Small Molecule Inhibitors of the Human hERG Channel Activity (AID 588834);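 further: potency means the concentration at half of the fitted maximal effect; lower thallium flux fluorescence means stronger hERG block; nearly all actives have a fitted effect of over 50% in size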
Method in brief: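 Kinetic FDSS fluorescence; U2OS + hERG BacMam (~100 virus particles/cell); FluxOR Tl+ flux; ~10 min cpd; AC50 (Hill).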

Chain of Rap guanine nucleotide exchange factor 3 (Homo sapiens) (O95398 whole entry, looked up): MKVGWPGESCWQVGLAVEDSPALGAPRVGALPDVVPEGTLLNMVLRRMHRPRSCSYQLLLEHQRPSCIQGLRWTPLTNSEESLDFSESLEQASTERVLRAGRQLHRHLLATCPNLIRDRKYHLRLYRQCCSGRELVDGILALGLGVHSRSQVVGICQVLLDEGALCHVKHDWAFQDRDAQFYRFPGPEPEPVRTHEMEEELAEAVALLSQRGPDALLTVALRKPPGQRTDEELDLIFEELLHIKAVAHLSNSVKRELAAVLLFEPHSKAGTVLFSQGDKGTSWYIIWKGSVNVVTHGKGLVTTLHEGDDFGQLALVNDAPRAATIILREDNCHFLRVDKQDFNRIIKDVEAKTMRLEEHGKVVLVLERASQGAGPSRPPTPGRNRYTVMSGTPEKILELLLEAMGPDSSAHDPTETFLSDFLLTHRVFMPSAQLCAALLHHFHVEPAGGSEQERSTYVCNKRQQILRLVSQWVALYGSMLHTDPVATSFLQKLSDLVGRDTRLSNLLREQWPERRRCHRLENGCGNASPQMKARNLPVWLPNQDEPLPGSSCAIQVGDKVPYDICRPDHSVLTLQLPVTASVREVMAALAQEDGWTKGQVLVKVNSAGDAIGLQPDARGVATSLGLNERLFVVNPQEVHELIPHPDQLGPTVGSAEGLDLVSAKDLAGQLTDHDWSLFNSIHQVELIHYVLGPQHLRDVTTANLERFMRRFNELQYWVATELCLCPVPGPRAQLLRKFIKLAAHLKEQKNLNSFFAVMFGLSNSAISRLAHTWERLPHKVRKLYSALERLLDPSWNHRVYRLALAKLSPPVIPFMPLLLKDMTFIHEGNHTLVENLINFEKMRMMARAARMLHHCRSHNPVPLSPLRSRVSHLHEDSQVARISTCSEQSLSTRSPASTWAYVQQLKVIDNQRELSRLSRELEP
Chain of 3',5'-cyclic-AMP phosphodiesterase 4B (Homo sapiens) (Q07343 whole entry, looked up): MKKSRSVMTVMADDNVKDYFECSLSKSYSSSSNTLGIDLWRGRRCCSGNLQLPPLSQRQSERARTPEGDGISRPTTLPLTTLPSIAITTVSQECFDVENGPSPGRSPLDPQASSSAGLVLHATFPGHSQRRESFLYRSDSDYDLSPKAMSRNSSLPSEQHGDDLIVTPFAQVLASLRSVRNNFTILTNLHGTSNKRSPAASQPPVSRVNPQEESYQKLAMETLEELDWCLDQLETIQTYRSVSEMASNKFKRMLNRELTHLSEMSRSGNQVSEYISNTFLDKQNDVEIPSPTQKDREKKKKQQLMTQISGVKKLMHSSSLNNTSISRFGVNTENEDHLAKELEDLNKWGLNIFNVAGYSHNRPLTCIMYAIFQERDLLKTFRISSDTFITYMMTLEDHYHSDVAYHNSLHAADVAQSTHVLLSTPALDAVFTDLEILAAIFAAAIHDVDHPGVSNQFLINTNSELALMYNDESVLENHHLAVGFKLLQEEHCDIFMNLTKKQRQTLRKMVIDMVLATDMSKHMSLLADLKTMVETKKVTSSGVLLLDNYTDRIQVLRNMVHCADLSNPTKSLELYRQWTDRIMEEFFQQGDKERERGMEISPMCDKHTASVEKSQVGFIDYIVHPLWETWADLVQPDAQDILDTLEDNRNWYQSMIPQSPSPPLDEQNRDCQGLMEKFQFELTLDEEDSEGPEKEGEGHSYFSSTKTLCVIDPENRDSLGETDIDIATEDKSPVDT
Chain of Transient receptor potential cation channel subfamily V member 1 (Homo sapiens) (Q8NER1 whole entry, looked up): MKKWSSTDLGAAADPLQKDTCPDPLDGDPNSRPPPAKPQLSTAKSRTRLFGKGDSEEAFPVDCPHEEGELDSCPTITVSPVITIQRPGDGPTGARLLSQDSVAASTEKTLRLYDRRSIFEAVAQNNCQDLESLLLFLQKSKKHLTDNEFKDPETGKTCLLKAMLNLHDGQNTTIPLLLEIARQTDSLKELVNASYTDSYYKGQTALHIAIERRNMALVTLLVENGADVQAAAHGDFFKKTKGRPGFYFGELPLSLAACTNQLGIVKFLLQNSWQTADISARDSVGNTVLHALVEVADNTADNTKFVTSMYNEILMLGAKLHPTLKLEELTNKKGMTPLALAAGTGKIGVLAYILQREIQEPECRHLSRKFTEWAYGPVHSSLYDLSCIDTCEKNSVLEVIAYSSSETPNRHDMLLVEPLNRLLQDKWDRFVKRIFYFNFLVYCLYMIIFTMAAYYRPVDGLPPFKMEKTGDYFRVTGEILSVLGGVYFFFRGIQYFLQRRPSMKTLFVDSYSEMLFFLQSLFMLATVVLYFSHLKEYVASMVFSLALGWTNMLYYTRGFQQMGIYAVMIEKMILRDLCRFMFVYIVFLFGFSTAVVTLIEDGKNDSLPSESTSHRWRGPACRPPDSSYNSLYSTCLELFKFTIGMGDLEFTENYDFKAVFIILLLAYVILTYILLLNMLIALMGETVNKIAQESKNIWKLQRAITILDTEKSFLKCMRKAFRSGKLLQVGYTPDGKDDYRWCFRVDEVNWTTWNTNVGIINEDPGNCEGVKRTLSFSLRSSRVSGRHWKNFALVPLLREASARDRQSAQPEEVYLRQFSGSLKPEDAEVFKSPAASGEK
Chain of Cytochrome P450 2D6 (Homo sapiens) (P10635 whole entry, looked up): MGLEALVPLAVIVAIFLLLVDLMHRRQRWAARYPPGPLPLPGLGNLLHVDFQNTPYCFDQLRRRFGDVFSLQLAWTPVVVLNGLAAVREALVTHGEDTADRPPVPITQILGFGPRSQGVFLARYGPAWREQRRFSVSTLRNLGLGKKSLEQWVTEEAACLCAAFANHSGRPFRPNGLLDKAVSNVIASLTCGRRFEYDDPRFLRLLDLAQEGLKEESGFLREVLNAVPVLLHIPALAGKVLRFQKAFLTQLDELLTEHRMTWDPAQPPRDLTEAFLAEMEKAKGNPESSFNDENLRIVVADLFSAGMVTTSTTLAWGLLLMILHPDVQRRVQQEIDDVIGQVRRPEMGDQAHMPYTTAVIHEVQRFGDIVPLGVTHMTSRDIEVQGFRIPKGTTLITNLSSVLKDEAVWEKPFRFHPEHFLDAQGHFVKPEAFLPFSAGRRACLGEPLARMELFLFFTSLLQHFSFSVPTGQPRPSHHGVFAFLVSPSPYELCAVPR
Chain of Cytochrome P450 3A4 (Homo sapiens) (P08684 whole entry, looked up): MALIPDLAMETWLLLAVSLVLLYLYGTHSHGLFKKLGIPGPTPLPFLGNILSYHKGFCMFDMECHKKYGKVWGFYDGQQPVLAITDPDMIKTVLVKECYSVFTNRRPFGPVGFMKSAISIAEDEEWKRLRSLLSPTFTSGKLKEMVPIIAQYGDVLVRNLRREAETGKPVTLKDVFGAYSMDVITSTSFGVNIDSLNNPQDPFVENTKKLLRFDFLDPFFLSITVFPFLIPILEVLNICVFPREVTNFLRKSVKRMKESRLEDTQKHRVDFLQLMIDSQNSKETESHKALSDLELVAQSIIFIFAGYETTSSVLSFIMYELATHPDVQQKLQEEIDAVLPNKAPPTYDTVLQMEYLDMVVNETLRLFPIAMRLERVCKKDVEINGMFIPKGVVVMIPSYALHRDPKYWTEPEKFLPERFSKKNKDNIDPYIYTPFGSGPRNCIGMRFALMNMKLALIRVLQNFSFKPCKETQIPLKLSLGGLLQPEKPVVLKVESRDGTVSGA
Chain of Thyrotropin receptor (Homo sapiens) (P16473 whole entry, looked up): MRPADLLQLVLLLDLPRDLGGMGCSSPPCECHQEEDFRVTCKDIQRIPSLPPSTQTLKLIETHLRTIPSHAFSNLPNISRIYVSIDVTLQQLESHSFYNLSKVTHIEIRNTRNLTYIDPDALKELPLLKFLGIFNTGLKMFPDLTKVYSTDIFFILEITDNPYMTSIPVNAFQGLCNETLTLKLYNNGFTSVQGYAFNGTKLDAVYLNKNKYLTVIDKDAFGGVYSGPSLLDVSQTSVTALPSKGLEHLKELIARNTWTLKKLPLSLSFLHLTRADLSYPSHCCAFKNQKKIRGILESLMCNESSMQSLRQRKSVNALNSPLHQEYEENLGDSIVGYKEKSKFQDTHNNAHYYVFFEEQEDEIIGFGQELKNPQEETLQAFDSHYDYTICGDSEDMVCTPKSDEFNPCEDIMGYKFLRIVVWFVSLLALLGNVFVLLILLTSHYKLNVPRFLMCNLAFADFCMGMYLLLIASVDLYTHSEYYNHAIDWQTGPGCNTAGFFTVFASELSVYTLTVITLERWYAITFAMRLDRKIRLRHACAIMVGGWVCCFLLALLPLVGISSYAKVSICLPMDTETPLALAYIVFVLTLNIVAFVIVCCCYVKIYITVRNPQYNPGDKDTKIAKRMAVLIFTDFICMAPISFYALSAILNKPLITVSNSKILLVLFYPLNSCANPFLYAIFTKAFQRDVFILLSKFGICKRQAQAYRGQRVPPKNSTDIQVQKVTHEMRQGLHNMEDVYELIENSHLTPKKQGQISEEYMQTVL
Chain of Pyruvate kinase (Leishmania mexicana) (Q27686 2-499 E452W): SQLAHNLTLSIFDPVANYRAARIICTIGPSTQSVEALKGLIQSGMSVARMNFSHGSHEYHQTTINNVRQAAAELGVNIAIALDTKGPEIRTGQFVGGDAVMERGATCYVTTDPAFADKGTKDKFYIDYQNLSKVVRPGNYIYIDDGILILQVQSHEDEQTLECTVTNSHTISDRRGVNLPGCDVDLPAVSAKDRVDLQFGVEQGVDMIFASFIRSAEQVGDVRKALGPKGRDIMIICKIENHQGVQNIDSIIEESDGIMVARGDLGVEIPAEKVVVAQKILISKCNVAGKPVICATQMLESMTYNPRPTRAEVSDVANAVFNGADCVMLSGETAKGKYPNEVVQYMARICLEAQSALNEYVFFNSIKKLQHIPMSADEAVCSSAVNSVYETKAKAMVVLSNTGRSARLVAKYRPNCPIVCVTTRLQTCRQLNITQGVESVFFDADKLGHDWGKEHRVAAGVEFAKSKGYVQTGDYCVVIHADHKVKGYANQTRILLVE

COc1cc(C2CC(=O)Oc3cc(C)c(Cl)c(C)c32)cc(OC)c1OC (stereo unspecified)
inactive: activity change, negative = inhibition [1] -10.7% [at 30.8 µM] | activation [2] 28.3% [at 30.8 µM]

O=C1OC(c2ccccc2)(c2ccc(O)cc2)c2ccccc21 (stereo unspecified)
inactive: activity change, negative = inhibition [1] -9.22% [at 30.8 µM]

CC1CCN(C2(O)C(=O)Nc3ccc(Br)cc32)CC1 (stereo unspecified)
inactive: Potency [2]

O=C(NCCC1CCCCN1S(=O)(=O)c1ccc(Cl)cc1)C(=O)NCc1ccco1 (stereo unspecified)
active: Potency [2] 89100 nM

Cc1cc(N)c2ccccc2[n+]1CCCCCCCCCCCCCC[n+]1c(C)cc(N)c2ccccc21
inactive: Potency [3] | Potency [5] > 46000 nM | Potency [6] | Potency [7] | Potency [8] | outcome [9] | outcome [13] | outcome [14] | outcome [15] | outcome [16] | outcome [18] | outcome [29] | outcome [30] | activation [31] -0.125% | outcome [32]
active: activity change, negative = inhibition [4] -82.1% [at 38 µM] | Potency [10] 7940 nM | Potency [11] 2510 nM | Potency [12] 3980 nM | Potency [17] 28200 nM | Potency [19] 28200 nM | Potency [20] 316 nM | Potency [21] 316 nM | Potency [22] 126 nM | Potency [23] 316 nM | Potency [24] 355 nM | Potency [25] 141 nM | Potency [26] 316 nM | Potency [27] 1470 nM | Potency [28] 39800 nM | Potency [33] 7080 nM
